ChEMBL document CHEMBL2218924, “A broad activity screen in support of a chemogenomic map for kinase signalling research and drug discovery” (Biochem J, 2013)

Columns and labels:
[1] = molecular target: Mitogen-activated protein kinase 11 (Homo sapiens) (UniProt Q15759); conditions: at 1 µM
[2] = molecular target: Mitogen-activated protein kinase 11 (Homo sapiens) (UniProt Q15759); conditions: at 10 µM
[3] = molecular target: T1, Serine/threonine-protein kinase Sgk1 (Homo sapiens) (UniProt O00141); conditions: at 10 µM
T1 sequence (whole entry): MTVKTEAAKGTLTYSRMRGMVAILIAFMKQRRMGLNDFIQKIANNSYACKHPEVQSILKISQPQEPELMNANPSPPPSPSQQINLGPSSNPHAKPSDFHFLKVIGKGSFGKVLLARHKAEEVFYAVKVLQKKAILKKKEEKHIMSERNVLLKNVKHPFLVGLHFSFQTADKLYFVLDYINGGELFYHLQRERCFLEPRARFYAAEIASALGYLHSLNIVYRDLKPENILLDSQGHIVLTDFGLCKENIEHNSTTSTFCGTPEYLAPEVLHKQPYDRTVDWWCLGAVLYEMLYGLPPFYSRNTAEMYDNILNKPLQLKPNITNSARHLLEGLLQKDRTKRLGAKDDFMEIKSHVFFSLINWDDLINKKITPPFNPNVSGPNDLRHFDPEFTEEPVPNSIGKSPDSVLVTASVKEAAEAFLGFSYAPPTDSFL

[4] = molecular target: Serine/threonine-protein kinase SIK1 (Homo sapiens) (UniProt P57059); conditions: at 1 µM
Serine/threonine-protein kinase SIK1 (Homo sapiens), sequence (P57059 whole entry): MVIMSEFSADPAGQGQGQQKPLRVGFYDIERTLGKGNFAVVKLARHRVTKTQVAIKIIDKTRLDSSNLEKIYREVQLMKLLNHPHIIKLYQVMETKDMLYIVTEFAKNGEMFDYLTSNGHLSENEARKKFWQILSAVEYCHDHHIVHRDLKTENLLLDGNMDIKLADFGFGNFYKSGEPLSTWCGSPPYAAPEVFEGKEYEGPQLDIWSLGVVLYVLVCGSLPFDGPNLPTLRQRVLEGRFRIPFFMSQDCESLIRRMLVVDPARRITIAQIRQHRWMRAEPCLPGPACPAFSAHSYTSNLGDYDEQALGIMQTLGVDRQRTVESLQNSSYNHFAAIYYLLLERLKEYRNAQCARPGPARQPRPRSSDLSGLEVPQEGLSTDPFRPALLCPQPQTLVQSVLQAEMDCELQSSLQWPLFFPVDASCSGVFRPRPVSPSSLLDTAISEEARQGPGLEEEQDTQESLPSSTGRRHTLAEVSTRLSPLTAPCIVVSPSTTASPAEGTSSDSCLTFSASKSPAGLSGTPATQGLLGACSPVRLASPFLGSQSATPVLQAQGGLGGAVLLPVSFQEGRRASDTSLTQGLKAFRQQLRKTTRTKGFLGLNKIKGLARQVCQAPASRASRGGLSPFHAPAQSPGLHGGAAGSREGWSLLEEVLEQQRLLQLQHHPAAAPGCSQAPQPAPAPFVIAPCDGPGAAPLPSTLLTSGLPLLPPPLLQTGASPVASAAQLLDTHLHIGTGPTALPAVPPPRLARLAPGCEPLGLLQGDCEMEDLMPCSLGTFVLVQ

[5] = molecular target: T2, Mitogen-activated protein kinase 13 (Homo sapiens) (UniProt O15264); conditions: at 10 µM
T2 sequence (whole entry): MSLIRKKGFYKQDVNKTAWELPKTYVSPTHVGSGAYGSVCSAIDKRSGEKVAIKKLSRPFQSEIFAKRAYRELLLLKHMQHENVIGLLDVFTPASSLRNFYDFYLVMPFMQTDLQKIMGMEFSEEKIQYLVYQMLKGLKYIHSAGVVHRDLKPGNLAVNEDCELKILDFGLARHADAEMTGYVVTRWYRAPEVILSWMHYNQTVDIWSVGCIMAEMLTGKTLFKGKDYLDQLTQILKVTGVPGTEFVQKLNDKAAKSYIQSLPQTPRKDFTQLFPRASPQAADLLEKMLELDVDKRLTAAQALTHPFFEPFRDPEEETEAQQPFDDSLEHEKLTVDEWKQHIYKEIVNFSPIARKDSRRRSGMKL

[6] = molecular target: T1, Serine/threonine-protein kinase Sgk1 (Homo sapiens); conditions: at 1 µM
[7] = molecular target: T3, Serine/threonine-protein kinase Sgk2 (Homo sapiens) (UniProt Q9HBY8); conditions: at 10 µM
T3 sequence (whole entry): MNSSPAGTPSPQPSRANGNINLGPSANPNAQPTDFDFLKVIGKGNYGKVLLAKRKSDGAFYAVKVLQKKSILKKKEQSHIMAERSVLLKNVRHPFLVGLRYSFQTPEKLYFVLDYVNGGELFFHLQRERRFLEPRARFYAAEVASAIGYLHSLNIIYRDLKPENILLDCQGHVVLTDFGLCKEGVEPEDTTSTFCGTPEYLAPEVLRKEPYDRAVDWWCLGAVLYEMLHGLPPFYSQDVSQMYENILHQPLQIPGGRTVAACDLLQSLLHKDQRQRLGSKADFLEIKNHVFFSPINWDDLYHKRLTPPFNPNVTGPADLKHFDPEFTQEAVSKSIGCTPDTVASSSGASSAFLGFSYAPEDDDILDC

[8] = molecular target: T4, Serine/threonine-protein kinase Sgk3 (Homo sapiens) (UniProt Q96BR1); conditions: at 10 µM
T4 sequence (whole entry): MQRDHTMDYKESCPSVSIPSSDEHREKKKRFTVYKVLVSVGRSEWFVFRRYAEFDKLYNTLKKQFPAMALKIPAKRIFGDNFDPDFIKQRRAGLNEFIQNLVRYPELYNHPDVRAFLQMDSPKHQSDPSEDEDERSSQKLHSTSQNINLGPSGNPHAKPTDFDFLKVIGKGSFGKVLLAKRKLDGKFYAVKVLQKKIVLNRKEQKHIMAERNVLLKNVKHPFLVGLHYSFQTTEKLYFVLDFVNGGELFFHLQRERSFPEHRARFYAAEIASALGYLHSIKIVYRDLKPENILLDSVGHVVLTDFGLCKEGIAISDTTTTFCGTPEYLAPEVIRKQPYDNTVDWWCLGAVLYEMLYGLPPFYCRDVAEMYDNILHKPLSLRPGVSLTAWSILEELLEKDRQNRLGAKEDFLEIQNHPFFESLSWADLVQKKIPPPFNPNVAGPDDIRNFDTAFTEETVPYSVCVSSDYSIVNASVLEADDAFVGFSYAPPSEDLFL

[9] = molecular target: T2, Mitogen-activated protein kinase 13 (Homo sapiens); conditions: at 1 µM
[10] = molecular target: T3, Serine/threonine-protein kinase Sgk2 (Homo sapiens); conditions: at 1 µM

Mitogen-activated protein kinase 11 (Homo sapiens), sequence (Q15759 whole entry): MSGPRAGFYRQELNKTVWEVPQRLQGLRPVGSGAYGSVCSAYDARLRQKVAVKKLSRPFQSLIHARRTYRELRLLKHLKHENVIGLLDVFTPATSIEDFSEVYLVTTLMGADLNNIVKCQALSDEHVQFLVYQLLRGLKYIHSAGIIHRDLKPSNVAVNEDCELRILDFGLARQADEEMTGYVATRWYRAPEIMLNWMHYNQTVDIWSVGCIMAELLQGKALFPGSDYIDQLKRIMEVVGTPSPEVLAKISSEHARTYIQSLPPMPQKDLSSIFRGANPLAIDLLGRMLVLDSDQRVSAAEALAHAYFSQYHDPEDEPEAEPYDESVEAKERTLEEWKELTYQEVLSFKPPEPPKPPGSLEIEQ

Row | Structure (SMILES) | residual activity [1] [%] | residual activity [2] [%] | residual activity [3] [%] | residual activity [4] [%] | residual activity [5] [%] | residual activity [6] [%] | residual activity [7] [%] | residual activity [8] [%] | residual activity [9] [%] | residual activity [10] [%]
1 | O=c1c(-c2ccc(F)cc2)c(-c2ccncc2)[nH]n1-c1ccc(Cl)cc1 | 23 | 5 | 101 | 141 | – | – | – | – | – | –
2 | Nc1nc(Nc2ccc(S(N)(=O)=O)cc2)nn1C(=O)c1c(F)cccc1F | 102 | 77 | 75 | 50 | 31 | 124 | 49 | 79 | – | –
3 | CCCC(=O)Oc1ccc2[nH]c(C(=O)c3cc4ccccc4[nH]3)cc2c1 | 104 | – | 95 | 83 | 86 | 101 | 96 | 85 | 104 | 99
4 | O=C(c1ccccc1)c1ccc(N2CCOCC2)cc1O | 96 | 91 | 95 | 97 | – | 79 | 68 | 88 | – | 134
5 | Cn1sc(=O)n(Cc2ccccc2)c1=O | 89 | 89 | 96 | – | 98 | 91 | – | 86 | 100 | 91
6 | CSc1nc(-c2ccc(F)cc2)c(-c2ccnc(NC(C)c3ccccc3)c2)[nH]1 (configuration not stated) | 10 | -2 | – | 144 | – | – | 91 | – | – | –
7 | CC(C)[C@H](CO)Nc1nc(Nc2cc(N)cc(Cl)c2)c2ncn(C(C)C)c2n1 | 119 | 99 | – | – | – | – | 51 | 92 | – | 95
8 | O=C1NC(=O)c2c1c1c3ccccc3[nH]c1n1cncc21 | 90 | 87 | 47 | 83 | 88 | 66 | 38 | 67 | 93 | 52
9 | CCOC(=O)c1c(C)[nH]c(/C=C2\C(=O)Nc3ccccc32)c1C | 98 | 77 | – | – | – | – | 76 | – | – | 82
10 | O=C(CCCc1ccc(-c2ccccc2F)cc1)Nc1ccc(O)cc1 | 105 | 95 | 179 | – | 96 | 83 | 135 | – | 105 | 131
11 | O=C(O)/C=C/c1cc(Br)c(Br)c(Br)c1Br | 107 | 126 | 49 | – | 93 | 100 | 41 | 84 | 103 | 83
12 | COc1cc2c(cc1OC)-c1n[nH]c(Nc3cccc(F)c3)c1C2 | 60 | 25 | – | 4 | 74 | 70 | 98 | – | 102 | 109
13 | Fc1ccc(-c2nc3n(c2-c2ccncc2)CCS3)cc1 | 80 | 23 | – | 139 | – | – | – | – | – | –
14 | Nc1ncnc2c1cnn2-c1ccccc1 | 97 | 85 | 98 | – | – | 90 | 68 | 93 | – | –
15 | COc1cc2nccc(Oc3ccc(NC(=O)Nc4cc(C)on4)c(Cl)c3)c2cc1OC | 19 | – | – | – | 97 | – | 79 | – | – | 103
16 | O=C(NC(NC(=S)Nc1ccc(F)c([N+](=O)[O-])c1)C(Cl)(Cl)Cl)C(c1ccccc1)c1ccccc1 (configuration not stated) | 98 | 97 | 83 | 136 | 104 | – | – | 77 | 95 | –
17 | NC(=O)c1ccc(-c2nc(-c3ccc4c(c3)OCCO4)c(-c3ccccn3)[nH]2)cc1 | 93 | 88 | 90 | – | – | 98 | 89 | – | – | 97
18 | CN([C@@H](Cc1ccc(OS(=O)(=O)c2cccc3cnccc23)cc1)C(=O)N1CCN(c2ccccc2)CC1)S(=O)(=O)c1cccc2cnccc12 | 113 | – | – | – | – | 123 | – | 83 | 81 | –
19 | NC(=O)Nc1sc(-c2ccc(F)cc2)cc1C(N)=O | 89 | 68 | – | 28 | 73 | – | – | 85 | 90 | –
20 | Nc1ncnc2c1c(-c1ccc(Oc3ccccc3)cc1)cn2C1CCCC1 | 87 | 75 | 111 | 78 | – | 110 | 78 | 86 | 95 | 98
21 | O=C1Nc2ccc(Cl)cc2/C1=C/c1cc(Cl)c(O)c(Cl)c1 | 88 | 67 | 69 | 72 | 93 | 64 | 55 | 81 | – | 84
22 | O=C1Cc2c([nH]c3ccc([N+](=O)[O-])cc23)-c2ccccc2N1 | 100 | 103 | – | 100 | – | – | 68 | – | – | 65
23 | Nc1ncnc2[nH]nc(Nc3ccc(F)cc3)c12 | 103 | – | 74 | 48 | 94 | 94 | 43 | 80 | 103 | 113
24 | CCCCc1c(-c2ccc(OC)cc2)[nH]c2nccnc12 | 106 | – | 117 | 86 | – | 106 | 81 | 88 | – | 90
25 | O=C1Cc2c([nH]c3ccc(Br)cc23)-c2ccccc2N1 | 98 | 89 | 81 | 91 | 68 | 95 | 74 | 83 | 98 | 99
26 | O=c1cc(N2CCOCC2)oc2c1ccc1ccccc12 | 93 | 101 | 97 | 95 | 95 | 105 | 86 | 97 | 100 | 92
27 | CN(C)S(=O)(=O)c1ccc2c(c1)/C(=C/c1cc3c([nH]1)CCCC3)C(=O)N2 | 94 | – | 96 | – | 96 | 82 | 95 | – | 97 | 115
